Test in all cases: NCI-60 one-dose screen, 48 h (100 = growth as untreated, 0 = no growth, -100 = all killed)
Conditions in all cases: 10 µM unless noted

Experiment [1] relates to T-47D breast.
Experiment [2] has as its system BT-549 breast.
Experiment [3] concerns MDA-MB-435 melanoma.
The test system of experiment [4] is SW-620 colon.
In experiment [5] the test system is MCF7 breast.
The test system of experiment [6] is HCT-116 colon.
The subject of experiment [7] is HCC-2998 colon.
Experiment [8] deals with KM12 colon.

Compounds without any hit were thinned out: in the full panel of roughly 83,000, 20% have a hit.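 The endpoint reported here, percent growth, reads 100 for growth as untreated, 0 for no net growth and -100 for all cells dead.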 A number with no mark means an inactive call. The source made the active and inactive calls. The calls were made as follows: active = growth percent below 10; inactive = the rest.

We go through 15 compounds from PubChem BioAssay (NCI).

As to `Cc1c(CC(=S)N2CCOCC2)nnn1-c1cccc(C(F)(F)F)c1`, the growth in experiment [1] was 103%; in experiment [2], 112%; in experiment [3] it was 103%; in experiment [4], 99.9%; in experiment [5] it was 104%; in experiment [6], 102%. Besides, the growth in experiment [7] was 119%; in experiment [8], 105%.

Regarding `CCN1C(=O)N(CC)C2C1N=C(SCc1ccc(Cl)cc1)N2/N=C/C=C/c1ccccc1OC` (stereo not given), the growth is 41.6% in experiment [1]; 106% in experiment [2]; -16.9% (active) in experiment [3]; 74.8% in experiment [4]; 13.5% in experiment [5]; 37% in experiment [6]. Also, the growth was 85.9% in experiment [7] and 64.6% in experiment [8].

Consider `CCN(CC)CCCN1C(=O)c2c(c(C)c3c(oc4ccc(OC)cc43)c2C)C1=O`, for which the growth is 105% in experiment [1]; 119% in experiment [2]; 109% in experiment [3]; 97.9% in experiment [4]; 98.3% in experiment [5]; 93.3% in experiment [6]. Also, the figures for the growth in experiment [7] and in experiment [8] were 105% and 104%, respectively.

Take `O=c1ccc(=O)n(-c2nc(-c3ccc([N+](=O)[O-])cc3)cs2)[nH]1`: the growth is 98.5% in experiment [1]; 98.5% in experiment [2]; 99.1% in experiment [3]; 101% in experiment [4]; 90.1% in experiment [5]; 95.2% in experiment [6]. Further, the growth in experiment [7] is 106%; in experiment [8] it was 99.6%.

For `CC(C)(C)n1cc(-c2ccnc(NCCNS(=O)(=O)c3ccc(O)cc3)c2)c(-c2cccc(O)c2)n1`, the growth in experiment [1] is 88.4%; in experiment [2], 93.6%; in experiment [3] it was 101%; in experiment [4] it was 103%; in experiment [5] it was 81.5%; in experiment [6] it was 82.4%. In addition, the growth in experiment [7] is 122%; in experiment [8], 94.7%.

Turning to `CC/C=C\C[C@H](O)C/C=C1/C(=O)C=C[C@@H]1C/C=C\CCCC(=O)O`, the growth in experiment [1] was 12%; in experiment [2], 46.2%; in experiment [3], 36.9%; in experiment [4] it was 49.6%; in experiment [5] it was 13.9%; in experiment [6], 8.9% (active). Further, the growth in experiment [7] was 57.7%; in experiment [8], 41.6%.

In the case of `COc1ccc2c(c1)CCc1[nH]nc(-c3cc(OC)c(OC)c(OC)c3)c1-2`, the growth is 31.3% in experiment [1]; 5.42% (active) in experiment [2]; -30.3% (active) in experiment [3]; 20.4% in experiment [4]; 6.38% (active) in experiment [5]; -3.02% (active) in experiment [6]. For the same compound, the growth was 5.58% (active) in experiment [7] and 7.02% (active) in experiment [8].

For the compound `CCN(CC)Cc1cc(Nc2ccnc3cc(Cl)ccc23)ccc1O`, the growth was 100% in experiment [1]; 95.5% in experiment [2]; 97.8% in experiment [3]; 88.4% in experiment [4]; 86.9% in experiment [5]; 79.7% in experiment [6]. Also, the values for the growth in experiment [7] and in experiment [8] were 93.2% and 87.7%, respectively.

For `COc1cc2c(cc1OCCCCN1CCN(C(=S)SCCC(C#N)(c3ccccc3)c3ccccc3)CC1)N=C[C@@H]1CCCN1C2=O`, the growth in experiment [1] was -13.3% (active); in experiment [2] it was -91.8% (active); in experiment [3], -17% (active); in experiment [4], -95.6% (active); in experiment [5], -93.4% (active); in experiment [6], -62.1% (active). In addition, the growth is -72.3% (active) in experiment [7] and -60.9% (active) in experiment [8].

As for `CNC1=C([N+](=O)[O-])C(c2ccc(OC)cc2)C(C#N)=C(c2cccs2)O1` (stereo not given), the growth in experiment [1] was 91.7%; in experiment [2], 117%; in experiment [3] it was 108%; in experiment [4], 106%; in experiment [5], 96%; in experiment [6], 109%. Further, the growth in experiment [7] is 109%; in experiment [8], 103%.

On to `Oc1c(CN2CCOCC2)cc(COCc2ccccc2)c2cccnc12`, for which the growth is 10.4% in experiment [1]; 36.4% in experiment [2]; 46.8% in experiment [3]; 28.9% in experiment [4]; 9.26% (active) in experiment [5]; 21.6% in experiment [6]. For the same compound, the growth in experiment [7] was 54.2%; in experiment [8] it was 35.6%.

Consider `COc1cccc(/C=C/C(=O)c2cccc(Nc3nc(Nc4ccccc4)nc(Nc4ccccc4)n3)c2)c1`, for which the growth is 53.5% in experiment [1]; 99% in experiment [2]; 91.4% in experiment [3]; 40.5% in experiment [4]; 21.9% in experiment [5]; 12.8% in experiment [6]. For the same compound, the growth in experiment [7] was 21.6%; in experiment [8], 62.8%.

Consider `O=C1c2cccc3cccc(c23)C(=O)N1C/C=C/c1ccc2c3c(cccc13)C(=O)N(CCO)C2=O`, for which the growth was 76.7% in experiment [1]; 40.3% in experiment [2]; 94.4% in experiment [3]; 81.8% in experiment [4]; 80.1% in experiment [5]; 76% in experiment [6]. Besides, the figures for the growth in experiment [7] and in experiment [8] were 85.7% and 76.2%, respectively.

Consider `C[C@@H]1O[C@@H](O[C@@H]2C[C@H](c3ccc4c(c3O)C(=O)C3=C(C4=O)[C@@]4(O)C(=O)C[C@](C)(O)C[C@@]4(O)C=C3)O[C@H](C)[C@H]2O)CC[C@@H]1O[C@H]1C[C@@H](O)[C@H](O)[C@@H](C)O1`, for which the growth in experiment [1] is 78.7%; in experiment [2], 100%; in experiment [3], 106%; in experiment [4], 94.4%; in experiment [5], 86.4%; in experiment [6] it was 91.1%. Besides, the growth is 103% in experiment [7] and 101% in experiment [8].

As to `Nc1nc2c(c3ncccc13)C(c1cccc(Cl)c1)Cc1ncccc1-2` (stereo not given), the growth is 30.1% in experiment [1]; 38.7% in experiment [2]; -57.9% (active) in experiment [3]; 23.1% in experiment [4]; 17.2% in experiment [5]; 24.4% in experiment [6]. Also, the growth in experiment [7] is 34.4%; in experiment [8] it was 19.4%.
